Source: PubChem (National Center for Advancing Translational Sciences (NCATS))
Compounds with a hit are over-represented: about 7.9% of the library has one in this group of screens.
HCMV antiviral – human cytomegalovirus inhibition. activity change, negative = inhibition, % at 57.5 µM. hit rate 4.5% among 410,000. HFF cells, HCMV-luciferase reporter, 72 h; stronger effect = lower value. AID 1259415; in the data active means activity change below about -60%; inconclusive means no clear call, values can overlap the other calls; inactive means above about -39%
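Compounds were evaluated in HFFs infected with an HCMV luciferase reporter virus (MOI 1 PFU/cell). Luciferase in lysates collected 72 h post infection served as the replication measure.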
LASV entry inh – inhibitors of Lassa virus binding or cell entry; Lassa virus pseudotype entry inhibition, cell reporter; Potency, µM (top dose mostly 37.9 µM), for inactives: at the highest dose activity change, negative = inhibition, usual class: inhibitors; hit rate 1.2% among 300,000; AID 540256; calls by dose curve; tested in HEK293 cells; further: potency means the concentration at half of the fitted maximal effect; nearly all actives have a fitted effect of over 50% in size
MARV entry inh – Marburg virus entry inhibition; Marburg virus pseudotyped entry inhibition, cell reporter; Potency, µM (titrated, usually from 37.8 µM), without a hit: at the highest dose activity change, negative = inhibition, most hits filed as inhibitors; hit rate 1.8% among 300,000; calls by dose curve; tested in HEK293 cells; further: potency means the concentration at half of the fitted maximal effect
HCV inhibitor – blocks hepatitis C virus. Huh7.5.1 HCVcc-Cre infection, luciferase reporter, 44 h. hit rate 3.4% among 340,000. Potency, µM (top dose mostly 41.8 µM), for the others: at the top dose activity change, negative = inhibition, hits mostly inhibitors. AID 651820; active means well fitted inhibition curve with a large enough effect; inconclusive means small, poorly fitted or top-dose-only effect, or another doubt; inactive means no such curve, though single readings can be large or run the other way; further: potency means the concentration at half of the fitted maximal effect
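Antiviral activity was scored by luciferase reporter output from cells infected with HCVcc-Cre (~0.5 moi) in presence of compound, 44 h infection period, cells seeded 1,000/well 4 h prior.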
FMDV inh – foot and mouth disease virus antiviral activity; FMDV antiviral cell-based qHTS; Potency, µM (series often up to 57.9 µM), without a hit: top-dose activity change, negative = inhibition, hits mostly inhibitors; hit rate 1.2% among 410,000; calls by dose curve; tested in HEK293T cells; further: read-out not given here; potency means the concentration at half of the fitted maximal effect; nearly all actives have a fitted effect of over 45% in size
Active calls of the source: *; ? = inconclusive; / = no result shown; ! = not confirmed by another sample; [ ] = dose if it differs, or a comment. On the % scale 0 is the no-effect control and ±100 the full control effect.

SMILES | HCMV antiviral | LASV entry inh | MARV entry inh | HCV inhibitor | FMDV inh
Cc1cc(NC(=O)c2ccc(S(=O)(=O)N3CCc4ccccc43)cc2)no1 | ? | ? | 18.2% | 25.2% | ?
COCc1cc(=O)c2ccccc2o1 | 13.6 | / | / | -29.0% | -8.9%
COc1ccccc1NC(=O)N1CCN(c2ccc3nnc(-c4ccc(F)cc4)n3n2)CC1 | -76.5*! | -0.9% | ? | -18.7% | -29.9%
Cc1ccc(C(=O)NC(C)c2ccc(-n3ccnc3)cc2)cc1S(=O)(=O)N1CCOCC1 (centres undefined) | -97.5* | 14.7% | -1.4% | ? | 9.6%
C/C(=N\NC(=O)COc1ccccc1-c1ccccc1)c1ccc(O)cc1O | -76.1* | / | / | 11.2µM* | 0.0%
CCC(C)NC(=O)Cn1c(=O)n(Cc2ccc(C(=O)NCc3ccc(C)cc3)cc2)c(=O)c2ccccc21 (centres undefined) | -78.6* | -17.0%[46.1 µM] | 4.6%[46.1 µM] | / | -0.2%
CC(NCC(O)COCCC12CC3CC(CC(C3)C1)C2)c1ccccc1 (centres undefined) | -98.4* | ? | 11.6µM* | 7.94µM* | 31.6µM*
C=C(C)c1cccc(C(C)(C)NC(=O)Nc2ccc(C)cn2)c1 | -38.7 | -13.9% | -26.8% | 8.91µM* | -21.2%
CC1ON=C(c2ccccn2)N(Cc2ccc(S(C)(=O)=O)cc2)C1=O (centres undefined) | -15.3 | / | / | / | -12.1%
COc1ccc(/C=N/N=C2/NC(=O)C(CC(=O)O)S2)cc1OCc1ccc(Cl)cc1Cl (centres undefined) | -35.0 | -3.5% | 1.12µM* | 24.2% | -15.2%
CN(Cc1cnn(-c2ccc(F)cc2)c1)C(=O)[C@H]1O[C@@H](n2cnc3c(N)ncnc32)[C@H](O)[C@@H]1O | 0.0 | / | / | / | -16.3%
CS(=O)c1ccccc1O (centres undefined) | -24.4 | / | / | 17.0% | -16.9%
CNC(=O)C[C@H]1C(=O)N(Cc2ccccc2)C[C@@H]1C | -2.2 | / | / | / | -16.2%
Cc1ccccc1NC(=O)C1(C)Cc2ccccc2C(=O)O1 (centres undefined) | -31.1 | -2.3% | ? | -3.5% | -19.6%
COc1ccc(C2C(C(=O)Nc3cccnc3)=C(C)Nc3nc(SCc4ccccc4)nn32)cc1 (centres undefined) | -8.8 | 8.1%[46.1 µM] | -14.9%[46.1 µM] | / | 4.7%
O=C(NNC(=O)c1ccncc1)Nc1cccc(C(F)(F)F)c1 | -25.4 | / | / | 16.6% | 26.8%
CCN1CCN(Cc2ccc(NC(=O)c3ccc(C)c(NC(=O)N4CCNC4=O)c3)cc2C(F)(F)F)CC1 | -94.2*! | / | / | ? | -21.4%
O=C(CC1C[C@H](C(=O)N2CCCCC2)[C@@]2(CCc3ccccc3)c3[nH]c4ccccc4c3CCN2C1=O)NCc1ccco1 (some centres undefined) | -18.8 | / | / | 3.5% | -5.8%
Cc1ccc(N(CC(=O)N2CCc3ccccc32)C2=NC(=O)CS2)cc1 | 8.4 | -1.7% | 15.0% | 6.31µM* | ?
Cc1cc(CSc2ccccc2)ccc1NC(=O)c1ccc(Cl)c([N+](=O)[O-])c1 | ? | -3.3% | 25.5%[46.1 µM] | 7.94µM* | -26.7%
COc1ccc(C#Cc2c(-c3ccsc3)oc3ccc(N4CCOCC4)cc23)cc1 | 21.5 | / | / | ? | -1.5%
CCOc1ccc(C(=O)Nc2cccc(-c3nc4cccnc4o3)c2)cc1Cl | / | 25.9µM* | 8.2% | 11.2µM* | 7.5%
C=CCNc1nc(NCc2ccc(NC(C)=O)cc2)c2sc(-c3ccccc3)cc2n1 | 19.9 | / | / | / | 45.1%
CCN(CC)c1ccc(/C=C(/C#N)c2nc3ccc(C)cc3[nH]2)c(OC(C)C)c1 | ? | ? | ? | 2.82µM* | 7.4%
O=C(Nc1ccc(F)c(Cl)c1)C1Cc2ccccc2CN1S(=O)(=O)c1ccc(F)cc1 (centres undefined) | -25.6 | 0.4%[46.1 µM] | -8.0%[46.1 µM] | / | 2.7%
SMILES | HCMV antiviral | LASV entry inh | MARV entry inh | HCV inhibitor | FMDV inh
CCOC(=O)C1CCN(c2ncnc3c2c(-c2ccccc2)cn3-c2ccc(Cl)cc2)CC1 | -1.6 | 3.6%[46.1 µM] | / | / | -13.1%
COc1ccc(CCNC(=O)c2cccc(S(=O)(=O)N3CCCCC3)c2)cc1 | -65.7* | -21.6%[46.1 µM] | -25.1%[46.1 µM] | ? | -18.2%
CSc1ncccc1C(=O)N1CCOc2ccc(C(C)(O)CCn3cccn3)cc2C1 (centres undefined) | / | / | / | / | -2.2%
CCCn1c(C)cc(/C=C(\C#N)C(=O)O)c1C | 89.6 | / | 1.7% | 8.7% | -11.4%
N#C/C(=C/c1ccc(N2CCOCC2)o1)c1nc2ccccc2[nH]1 | 107.3 | ? | ? | -31.4% | -60.9%
Cc1ccc(-c2n[nH]c3c2C(c2cccs2)N(c2ccc(Cl)cc2)C3=O)cc1 (centres undefined) | -105.5* | ? | ? | / | ?
CCCNC(=O)OC[C@H]1O[C@H](CCO/N=C(\C)CCC(=O)OC[C@H]2O[C@H](C#Cc3ccccc3)C=C[C@@H]2Oc2ccc(C)cc2)C=C[C@@H]1Oc1ccc(OC)cc1 | / | / | -28.6%[14.2 µM] | / | /
